Laboratory results taken from PubChem BioAssay (NCATS).
Records with an inconclusive call do not appear. Calls of active or inactive are those of the source. The call rests on the fitted dose curve; in most records, active means well fitted cell-killing curve with a large enough effect; inconclusive means small, poorly fitted or top-dose-only effect, or effect the other way; inactive means no such curve, though single readings can be large or run the other way.

How the values were obtained:
[1] = Quantitative High-Throughput drug screen in 47 multiple myeloma cell lines against the NCATS MIPE library collection: MM1R_ATCC cell viability assay (AID 1918981); further: nearly all actives have a fitted effect of over 35% in size; further: potency means the concentration at half of the fitted maximal effect
Procedure, shortened: (§1)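 ATP-based CellTiter-Glo luminescence after 48 h drug exposure (37 °C, 5% CO2) of 500 myeloma cells per well. DMSO-only wells set 100% viability, media-only wells 0%; MIPE 4.0 library added by pin tool.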

[2] = Quantitative High-Throughput drug screen in 47 multiple myeloma cell lines against the NCATS MIPE library collection: LP1_DSMZ cell viability assay (AID 1918982); further: nearly all actives have a fitted effect of over 35% in size; further: potency means the concentration at half of the fitted maximal effect
Procedure, shortened: as §1

[3] = Quantitative High-Throughput drug screen in 47 multiple myeloma cell lines against the NCATS MIPE library collection: OCIMY7_PLB cell viability assay (AID 1918987); conditions: OCI-MY7 myeloma viability, CellTiter-Glo ATP, 48 h; viability (% of DMSO): at 45.8 µM (top of the series); further: nearly all actives have a fitted effect of over 65% in size; further: potency means the concentration at half of the fitted maximal effect
Procedure, shortened: as §1

[4] = Quantitative High-Throughput drug screen in 47 multiple myeloma cell lines against the NCATS MIPE library collection: OCIMY5_PLB cell viability assay (AID 1918988); further: nearly all actives have a fitted effect of over 65% in size; further: potency means the concentration at half of the fitted maximal effect
Procedure, shortened: as §1

[5] = Quantitative High-Throughput drug screen in 47 multiple myeloma cell lines against the NCATS MIPE library collection: OPM1_PLB cell viability assay (AID 1918989); further: nearly all actives have a fitted effect of over 40% in size; further: potency means the concentration at half of the fitted maximal effect
Procedure, shortened: as §1

[6] = Quantitative High-Throughput drug screen in 47 multiple myeloma cell lines against the NCATS MIPE library collection: U266_ATCC cell viability assay (AID 1919864); further: nearly all actives have a fitted effect of over 35% in size; further: potency means the concentration at half of the fitted maximal effect
Procedure, shortened: as §1

[7] = Quantitative High-Throughput drug screen in 47 multiple myeloma cell lines against the NCATS MIPE library collection: XG6_PLB cell viability assay (AID 1919865); further: nearly all actives have a fitted effect of over 40% in size; further: potency means the concentration at half of the fitted maximal effect
Procedure, shortened: as §1

[8] = Quantitative High-Throughput drug screen in 47 multiple myeloma cell lines against the NCATS MIPE library collection: XG1_PLB cell viability assay (AID 1919866); further: nearly all actives have a fitted effect of over 35% in size; further: potency means the concentration at half of the fitted maximal effect
Procedure, shortened: as §1

[9] = Quantitative High-Throughput drug screen in 47 multiple myeloma cell lines against the NCATS MIPE library collection: VP6_DJ cell viability assay (AID 1919867); further: nearly all actives have a fitted effect of over 40% in size; further: potency means the concentration at half of the fitted maximal effect
Procedure, shortened: as §1

[10] = Quantitative High-Throughput drug screen in 47 multiple myeloma cell lines against the NCATS MIPE library collection: PCM6_Riken cell viability assay (AID 1919870); further: nearly all actives have a fitted effect of over 30% in size; further: potency means the concentration at half of the fitted maximal effect
Procedure, shortened: as §1

[11] = Quantitative High-Throughput drug screen in 47 multiple myeloma cell lines against the NCATS MIPE library collection: OPM2_DSMZ cell viability assay (AID 1919872); further: nearly all actives have a fitted effect of over 30% in size; further: potency means the concentration at half of the fitted maximal effect
Procedure, shortened: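 Luminescent ATP measurement with CellTiter-Glo gives viability, scaled between DMSO-only wells (100%) and media-only wells (0%). Cells, 500 per well, faced library compounds for 48 hours at 37C.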

[12] = Quantitative High-Throughput drug screen in 47 multiple myeloma cell lines against the NCATS MIPE library collection: KMS11_JCRBsus cell viability assay (AID 1919873); further: nearly all actives have a fitted effect of over 50% in size
Procedure, shortened: as §1

[13] = Quantitative High-Throughput drug screen in 47 multiple myeloma cell lines against the NCATS MIPE library collection: KMS28BM_JCRB cell viability assay (AID 1919874); further: nearly all actives have a fitted effect of over 35% in size; further: potency means the concentration at half of the fitted maximal effect
Procedure, shortened: as §1

[14] = Quantitative High-Throughput drug screen in 47 multiple myeloma cell lines against the NCATS MIPE library collection: L363_DSMZ cell viability assay (AID 1918984); conditions: L363 myeloma viability, CellTiter-Glo ATP luminescence, 48 h; viability (% of control): at 45.8 µM (top of the series); further: nearly all actives have a fitted effect of over 40% in size; further: potency means the concentration at half of the fitted maximal effect
Procedure, shortened: as §1

[15] = Quantitative High-Throughput drug screen in 47 multiple myeloma cell lines against the NCATS MIPE library collection: KMS34_JCRB cell viability assay (AID 1918985); further: nearly all actives have a fitted effect of over 40% in size; further: potency means the concentration at half of the fitted maximal effect
Procedure, shortened: as §1

[16] = Quantitative High-Throughput drug screen in 47 multiple myeloma cell lines against the NCATS MIPE library collection: UTMC2_PLB cell viability assay (AID 1919868); conditions: CellTiter-Glo ATP luminescence, 48 h; viability (% of DMSO control): at 45.8 µM (top of the series); further: nearly all actives have a fitted effect of over 55% in size; further: potency means the concentration at half of the fitted maximal effect
Procedure, shortened: as §1

[17] = Quantitative High-Throughput drug screen in 47 multiple myeloma cell lines against the NCATS MIPE library collection: RPMI8226_ATCC cell viability assay (AID 1919871); further: nearly all actives have a fitted effect of over 30% in size; further: potency means the concentration at half of the fitted maximal effect
Procedure, shortened: as §1

[18] = Quantitative High-Throughput drug screen in 47 multiple myeloma cell lines against the NCATS MIPE library collection: SKMM1_PLB cell viability assay (AID 1919863); conditions: SKMM1 myeloma viability, CellTiter-Glo ATP, 48 h; viability: active compounds read low; further: nearly all actives have a fitted effect of over 35% in size
Procedure, shortened: as §1

[19] = Quantitative High-Throughput drug screen in 47 multiple myeloma cell lines against the NCATS MIPE library collection: PE2_PLB cell viability assay (AID 1919869); further: nearly all actives have a fitted effect of over 35% in size; further: potency means the concentration at half of the fitted maximal effect
Procedure, shortened: as §1

[20] = Quantitative High-Throughput drug screen in 47 multiple myeloma cell lines against the NCATS MIPE library collection: KMS28PE_JCRB cell viability assay (AID 1918983); further: nearly all actives have a fitted effect of over 35% in size; further: potency means the concentration at half of the fitted maximal effect
Procedure, shortened: as §1

COc1cc(CNC(=O)CCCCC=CC(C)C)ccc1O
active: Potency [3] 14.8 µM | Potency [7] 13.2 µM
inactive: Potency [1] | Potency [2] | Potency [4] | Potency [5] | Potency [6] | Potency [8] | Potency [9] | Potency [10] | Potency [11] | Potency [12] | Potency [13]

C[C@@]1(c2cc(-c3cncnc3)c(F)cc2F)CCSC(N)=N1
inactive: Potency [1] | Potency [2] | Potency [15] | Potency [16] | Potency [17]
active: Potency [14] 1.48 µM | Potency [10] 2.96 µM | Potency [13] 13.2 µM

CC(C)(CO)[C@@H](O)C(=O)NCCC(=O)O
active: Potency [10] 16.6 µM
inactive: Potency [1] | Potency [2] | Potency [3] | Potency [4] | Potency [5] | viability [18] 102% | Potency [8] | Potency [19] | Potency [17] | Potency [11] | Potency [12] | Potency [13]

CN1CCN(c2ncc(-c3cc(Cl)cc(Cl)c3Cl)c(N)n2)CC1
active: Potency [14] 18.7 µM | Potency [3] 33.2 µM | Potency [6] 26.4 µM | Potency [7] 7.43 µM | Potency [8] 7.43 µM | Potency [19] 10.5 µM
inactive: Potency [1] | Potency [2] | Potency [15] | Potency [4] | Potency [16] | Potency [17] | Potency [12]

CNC1[C@H](O)C(O[C@@H]2C(O)C(O[C@H]3O[C@H]([C@@H](C)NC)CC[C@H]3N)[C@@H](N)C[C@H]2N)OC[C@]1(C)O (some centres undefined)
inactive: Potency [1] | Potency [2] | Potency [15] | Potency [3] | Potency [4] | viability [18] 103% | Potency [6] | Potency [7] | Potency [10] | Potency [17] | Potency [11] | Potency [13]
active: Potency [8] 18.7 µM

C=C1c2cccc(O)c2C(O)=C2C(=O)[C@@]3(O)C(O)=C(C(N)=O)C(=O)[C@@H](N(C)C)[C@@H]3[C@@H](O)[C@H]12
active: Potency [1] 20.9 µM | Potency [2] 23.5 µM | Potency [3] 9.35 µM | Potency [4] 18.7 µM | Potency [5] 23.5 µM | Potency [10] 16.6 µM
inactive: Potency [14] | Potency [12]

CC(C)c1onc(-c2c(Cl)cccc2Cl)c1COc1ccc(C=Cc2cccc(C(=O)O)c2)c(Cl)c1
inactive: Potency [2] | Potency [15] | Potency [5] | viability [18] 113% | Potency [8] | Potency [19] | Potency [17] | Potency [11] | Potency [12] | Potency [13]
active: Potency [1] 0.148 µM

CCC(C)SSc1ncc[nH]1 (centres undefined)
active: Potency [1] 5.26 µM | Potency [20] 11.8 µM | Potency [14] 2.96 µM | Potency [15] 4.18 µM | Potency [3] 3.72 µM | Potency [4] 5.26 µM | Potency [5] 3.72 µM | Potency [6] 4.69 µM | Potency [7] 7.43 µM | Potency [8] 5.26 µM | Potency [9] 13.2 µM | Potency [16] 8.33 µM | Potency [19] 3.72 µM | Potency [10] 7.43 µM | Potency [11] 5.9 µM | Potency [13] 9.35 µM

C[C@@H](O)[C@H]1C(=O)N2C(C(=O)OCOC(=O)C(C)(C)C)=C(SC3CN(C4=NCCS4)C3)[C@H](C)[C@H]12
inactive: Potency [2] | Potency [20] | Potency [5] | Potency [9] | Potency [17] | Potency [11] | Potency [12]
active: Potency [1] 16.6 µM | Potency [10] 23.5 µM

COc1nc(C)cnc1NS(=O)(=O)c1cccnc1-c1ccc(-c2nnco2)cc1
inactive: Potency [1] | Potency [2] | Potency [14] | viability [18] 126% | Potency [6] | Potency [7] | Potency [8] | Potency [9] | Potency [16] | Potency [19] | Potency [10] | Potency [17] | Potency [11] | Potency [12]

NC(=O)c1ccc(N(C(N)=O)c2c(F)cccc2F)nc1-c1ccc(F)cc1F
inactive: Potency [1] | Potency [2] | Potency [20] | Potency [6] | Potency [17] | Potency [11] | Potency [12]
active: Potency [7] 1.48 µM | Potency [8] 2.96 µM | Potency [9] 16.6 µM | Potency [16] 9.35 µM | Potency [19] 16.6 µM

COc1cc(F)c(C(C)C)cc1-c1ccc(C(F)(F)F)cc1CN1C(=O)O[C@H](c2cc(C(F)(F)F)cc(C(F)(F)F)c2)[C@@H]1C
inactive: Potency [11] | Potency [12] | Potency [13]
active: Potency [1] 0.296 µM | Potency [2] 0.662 µM | Potency [7] 20.9 µM | Potency [8] 26.4 µM | Potency [10] 23.5 µM | Potency [17] 1.66 µM
